Compound activity deposited in PubChem by National Center for Advancing Translational Sciences (NCATS).
Methyltransferases: Primary Screen for Target Class Profiling of Small Molecule Inhibitors of Methyltransferases; purified enzyme, MTase-Glo SAH luminescence; active compounds read low; calls only at 40 µM; hit rate 3.9% among 25,000; AID 1745853, 2022; call rule not given here
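Each enzyme was assayed with SAM and its substrate. SAH formation detected by MTase-Glo luminescence; single-point 40 uM screen[…].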
* marks the source's active call; other numbers are inactive results; i = inactive; + = active, no number; ! = not active in a repeat. Only a selection was taken, and hits are over-represented in it overall. On the % scale 0 is the no-effect control and ±100 the full control effect.

SMILES	Methyltransferases
CCc1cc2c(cc3n2CC(C)(C(=O)NC2CCC(C)CC2)N(Cc2cccc(OC)c2)C3=O)s1 (stereo unspecified)	i
Cn1c(=O)c2ccc(C(=O)NC3CCCCC3)cc2n2c(=O)n(CC(=O)c3ccc(Cl)cc3)nc12	i
CCCn1cc(C(=O)N2C[C@@H](N(C)C)[C@H](c3ccc(C)cc3)C2)c(C)n1	i
COc1cccc(-c2cc(NCc3ccc4c(c3)OCO4)nc(N)n2)c1	+
O=C(Cn1nc(-c2ccccc2)c2ccccc21)N1CCN(c2ccccc2F)CC1	i
O=C(CCn1ccc2cc(S(=O)(=O)N3CCCC3)ccc21)NCCc1ccc(Cl)cc1	i
COc1cccc(CCC(=O)N2CCC(OCC3CC3)C2)c1 (stereo unspecified)	i
CCn1c(-c2nonc2N)nc2c(C#CC(C)(C)O)ncc(OCC3CCCNC3)c21 (stereo unspecified)	+
CC(NC(=O)c1ccc2c(=O)nc3c(-c4ccccc4)n[nH]n3c2c1)c1ccccc1 (stereo unspecified)	i
O=C(CCn1ccc2cc(S(=O)(=O)N3CCCC3)ccc21)NC1CCCCC1	i
Cc1nc(CCNc2cc(C3CC(O)C3)nc(N)n2)nc2c1CCC2 (stereo unspecified)	i
COc1cccc(-c2ccc(C(=O)N3CCC(NC(=O)N(C)C)CC3)cc2)c1	i
CCOc1ccccc1CN1C(=O)c2cc3occc3n2CC1(C)C(=O)NC1CCCCC1 (stereo unspecified)	i
Clc1ccc(N2CCN(Cc3c[nH]c4ncccc34)CC2)cc1	i
CCOC(=O)COc1cc2oc(=O)cc(-c3ccccc3)c2cc1Cl	i
CCOC(=O)c1cc2n(n1)CC(C)(C(=O)NCCC(C)C)N(Cc1ccc(Cl)cc1)C2=O (stereo unspecified)	i
CN1C(=O)c2cc(C(=O)NCCc3ccc(Cl)cc3)nn2CC1(C)C(=O)NC1CCCCCC1 (stereo unspecified)	i
C=C1CC/C=C(/CO)C(=O)C[C@@H]2[C@@H]1C[C@@]2(C)COC(C)=O	+
CC(C)CNC(=O)c1ccc2c(=O)n(C)c3nn(Cc4ccccc4Cl)c(=O)n3c2c1	i
CC1CCC(NC(=O)C2(C)Cn3c(cc4occc43)C(=O)N2CCCN2CCOCC2)CC1 (stereo unspecified)	i
O=C(C1CCCC1)N1CC2(CCN(Cc3cccnc3)CC2)Cc2ccccc21	i
CCCn1c(=O)c2cc(Cl)ccc2n2c(SCc3ccccc3)nnc12	i
CN1CCN(C2CCC(n3cc(-c4ccc(Oc5ccccc5)cc4)c4c(N)ncnc43)CC2)CC1 (stereo unspecified)	+
Cc1ccc(C)c(N2CCN(C(=O)CCc3nnc4n(CCc5ccccc5)c(=O)c5ccccc5n34)CC2)c1	i
COc1cccc(CSc2nnc3n(CCc4ccccc4)c(=O)c4ccccc4n23)c1	i
SMILES	Methyltransferases
COc1cc(C(=O)N2CCC(N3CCN(C)CC3)CC2)ccc1Nc1ncc2c(n1)N(C)c1ccccc1C(=O)N2C	i
CC1(C(=O)NC2CCCCC2)Cn2c(cc3occc32)C(=O)N1C1CCCC1 (stereo unspecified)	i
O=C(c1ccccc1)c1ccc2nc(NC(=O)c3csc(C4CCN(c5ncnc6ccsc56)CC4)n3)[nH]c2c1	+
Cc1ccc(Cn2nc3n(C)c(=O)c4ccc(C(=O)NCC(C)C)cc4n3c2=O)cc1	i
COC(=O)c1cc(OC)cc(OC)c1C(=O)c1c(OC)cc2c(c1O)C1CCCC(C)(O2)O1 (stereo unspecified)	i
CC(C)CCn1c(=O)c2ccccc2n2c(=O)n(CC(=O)NCc3ccc(Cl)cc3)nc12	i
Cc1cc(S(=O)(=O)NCCN2CCOCC2)ccc1Cl	i
O=C1c2ccccc2C(=O)c2cc(S(=O)(=O)N(CCO)CCO)ccc21	+
CC1CCCCN1CCNC(=O)CCCc1nnc2n3nc(-c4ccccc4)nc3c3ccccc3n12 (stereo unspecified)	i
COc1cc(/C=C/C(=O)OC2CC3CCC2(C)C3(C)C)ccc1O (stereo unspecified)	i
COc1cc(/C=C(\C#N)C(=O)Nc2nnc(C(F)(F)F)s2)ccc1OCc1ccc(C(F)(F)F)cc1C(F)(F)F	i
COc1c(O)cc2c(c1O)C(=O)O[C@H](C)[C@H]2O	+
COCCCNC(=O)N1Cc2c(sc3c2CCCC3)-n2cccc2C1c1cccc(C)c1 (stereo unspecified)	i
CCOc1ccc(NC(=O)N2CCn3c(C)ccc3C2C(C)C)cc1 (stereo unspecified)	i
CCNC(=O)NC1(CCOC)CCN(S(=O)(=O)c2cc(OC)ccc2OC)CC1	i
CC1CCC(NC(=O)C2(C)Cn3c(cc4sccc43)C(=O)N2CCN2CCCCCC2)CC1 (stereo unspecified)	i
CC(c1ccccc1)N1C(=O)c2ccccc2CC1(C)C(=O)NC1CCCCCCC1 (stereo unspecified)	i
CCOCCCNC(=O)CCc1nnc2n(Cc3ccc(Cl)cc3)c(=O)c3ccccc3n12	i
O=C(CCc1ccccc1)c1c(O)c([C@@H]2O[C@H](CO)[C@@H](O)[C@H](O)[C@H]2O)c(O)c([C@@H]2O[C@H](CO)[C@@H](O)[C@H](O)[C@H]2O)c1O	+
CC(C)CCn1c(=O)c2ccccc2n2c(SCC(=O)Nc3ccccc3F)nnc12	i
O=C(CCCc1nnc2n3nc(-c4ccccc4)nc3c3ccccc3n12)NCc1ccccc1	i
CC(C)CNC(=O)c1ccc2c(=O)n(CC(C)C)c3nnc(SCC(=O)c4ccccc4)n3c2c1	i
CS(=O)(=O)c1ccc(-n2nc(C(F)(F)F)cc2-c2ccc(F)cc2)cc1	i
CCCC1c2ccc(C)n2CCN1C(=O)Nc1ccc(CC(=O)OCC)cc1 (stereo unspecified)	i
CC(=O)Nc1c2n(c3ccc(F)cc13)CC(C)(C(=O)NC1CCCCC1)N(Cc1ccccc1)C2=O (stereo unspecified)	i
SMILES	Methyltransferases
CCC(C(=O)NC(C)C)n1ccc2cc(S(=O)(=O)N3CCCCC3)ccc21 (stereo unspecified)	i
Cc1c(Cl)cccc1NS(=O)(=O)c1ccc2c(c1)NC(=O)CC(=O)N2	i
OC[C@H]1O[C@@H](n2cnc3c(NCc4ccc(O)cc4)ncnc32)[C@H](O)[C@@H]1O	i
CN1CCN(CCCNC(=O)CCc2nnc3n(Cc4ccccc4Cl)c(=O)c4ccccc4n23)CC1	i
CN(CCN1C(=O)c2cc3sccc3n2CC1(C)C(=O)NC1CCCCCC1)C1CCCCC1 (stereo unspecified)	i
CC1(C(=O)NC2CCCCC2)Cn2nc(-c3cccs3)cc2C(=O)N1Cc1ccc2c(c1)OCO2 (stereo unspecified)	i
CC(=O)OC1CC(=O)C2(C)C3CC4=C(OC(C)CC4=O)OC3(C)CCC2C1(C)C (stereo unspecified)	+
CCCn1c(=O)c2ccc(C(=O)NC(C)C)cc2n2c(=O)n(Cc3ccccc3)nc12	i
O=C1c2ccccc2C(=O)c2c1cccc2S(=O)(=O)Nc1ccc(Cl)cc1	+
O=C(O)c1cc(O)c2cccc(O)c2c1O[C@@H]1O[C@H](CO)[C@@H](O)[C@H](O)[C@H]1O	+
O=C(CCCCCCC(=O)Nc1ccccc1)NO	i
CC1(C(=O)NC2CCCCC2)Cn2c(nc3ccccc32)C(=O)N1Cc1ccc2c(c1)OCO2 (stereo unspecified)	i
